FLuc modulator: counter-screen for miR-21 project: firefly luciferase inhibitors or activators. 360,000 tested, 6.9% active. purified FLuc, Km substrates, luminescence inhibition. AID 588342. Potency, µM (titrated, usually from 57.5 µM), for the others: at the top dose activity change, negative = inhibition, usual class: inhibitors. P08659;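 note: plate controls were vehicle for no effect and reference inhibitor for full effect; nearly all actives have a fitted effect of over 55% in size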
Target sequence (P08659 whole entry, looked up): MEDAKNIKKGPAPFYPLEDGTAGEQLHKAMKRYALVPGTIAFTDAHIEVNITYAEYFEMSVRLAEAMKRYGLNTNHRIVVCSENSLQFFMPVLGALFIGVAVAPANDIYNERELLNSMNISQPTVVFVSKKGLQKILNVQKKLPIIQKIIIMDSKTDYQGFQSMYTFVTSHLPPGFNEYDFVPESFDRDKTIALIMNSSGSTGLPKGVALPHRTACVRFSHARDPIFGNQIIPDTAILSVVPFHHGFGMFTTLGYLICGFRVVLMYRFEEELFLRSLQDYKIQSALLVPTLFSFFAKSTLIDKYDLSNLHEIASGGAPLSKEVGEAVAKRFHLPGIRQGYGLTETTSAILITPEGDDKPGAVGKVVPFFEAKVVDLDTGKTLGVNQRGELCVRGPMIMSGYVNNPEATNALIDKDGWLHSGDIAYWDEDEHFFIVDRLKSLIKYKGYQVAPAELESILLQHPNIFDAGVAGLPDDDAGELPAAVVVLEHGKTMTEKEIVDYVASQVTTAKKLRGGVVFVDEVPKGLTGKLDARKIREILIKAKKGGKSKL
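Purified P. pyralis luciferase (10nM final) with 10uM D-luciferin and 10uM ATP (Km levels) in 50mM Tris acetate pH 7.5, 10mM Mg acetate, 0.01% Tween-20, 0.05% BSA; qHTS 6-point titration, ~60 µM downward; luminescence read.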
KinaseGlo FLuc: counter-screen: inhibitors of Kinase-Glo firefly luciferase | Kinase-Glo luciferase, ATP luminescence, 8 min | Potency, µM (doses to about 38.3 µM), inactives show at the top dose activity change, negative = inhibition, usual class: inhibitors | 200,000 tested, 0.28% active | Q27757; note: % is set by controls: 0 for no effect and ±100 for the full control effect; nearly all actives have a fitted effect of over 60% in size
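Compound is pinned into ATP-containing buffer (10 uM ATP, imidazole pH 7.2, 7 mM MgCl2). Kinase-Glo luciferase reagent is then added. Light output is recorded following an 8-min room-temperature incubation.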
SMN2 splice up: enhancers of SMN2 splice variant expression | HEK293 SMN2-luciferase splicing reporter, luminescence, 30-36 h | Potency, µM (doses to about 46.1 µM), for the others: at the highest dose activity change, positive = activation, hits mostly activators | 210,000 tested, 2.8% active; note: % of control where 0% means no effect; nearly all actives have a fitted effect of over 55% in size
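HEK293 cells carry an SMN2 […]–luciferase reporter in which exon 7 inclusion puts luciferase in frame. Cells were plated 10-12 h before compound addition, then incubated 30-36 h at 37C. ONE-Glo luminescence was read; sodium butyrate at 4.5 mM final served as control.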
Rab9 prom act: activates the Rab9 promoter | Huh7 Rab9 promoter-luciferase reporter, luminescence, 24 h | 320,000 tested, 2.8% active | AID 485297 | Potency, µM (top dose mostly 9.22 µM), for inactives: at the highest dose activation, negative = inhibition, most hits filed as activators; note: % of control where 0% means no effect; nearly all actives have a fitted effect of over 60% in size
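Stable Rab9-luc Huh7, 1500 cells/well, 2 h settle; cmpd in DMSO, 24 h, 37 °C/5% CO2; luciferase reagent 10 min RT; luminescence.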
NPC1 promoter act: activators of NPC1 promoter; Huh7 NPC1 promoter luciferase reporter, 24 h; Potency, µM (doses to about 9.22 µM), for the others: top-dose activation, usual class: activators; 320,000 tested, 2.4% active; AID 485313; note: % of control where 0% means no effect; nearly all actives have a fitted effect of over 60% in size
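Huh7 reporter cells (NPC1 promoter driving luciferase) are dosed with compound for 24 h at 37 °C, 5% CO2; luciferase detection reagent is then added and luminescence measured after 10 min at ambient temperature.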
* marks the source's active call; other numbers are inactive results; u = inconclusive; x = no result given; [ ] = another dose, or the depositor's remark. Only some compounds are listed: those with a hit (about 7.3% of all), similar ones and a draw of the others. Calls come from the whole dose curve; as a rule, active = well fitted curve in the direction sought with a large enough effect; inconclusive = small, poorly fitted or top-dose-only effect, or another doubt; inactive = no such curve, though single readings can be large; an effect the other way counts as inactive or inconclusive. Potency is the fitted concentration of half-maximal effect.

SMILES | FLuc modulator | KinaseGlo FLuc | SMN2 splice up | Rab9 prom act | NPC1 promoter act
Cc1nc2nc(C)c(NS(=O)(=O)c3ccc(F)cc3)c(=O)n2[nH]1 | 1% | x | -6% | x | x
COc1cc2c(cc1OC)C1C(=O)c3ccc4c(c3OC1CO2)C=CC(C)(C)O4 (stereo not drawn) | x | -4% | -73% | x | x
c1csc(-c2ccc3ccccc3n2)c1 | 7.6µM* | -9% | 21% | u | u
Cn1c(-c2ccc(Cl)nc2)nc2ccccc21 | u | x | x | 0%[1.84 µM] | 3%
O=C(C1CCCN(S(=O)(=O)c2cccc3nsnc23)C1)N1CCN(c2ccccc2Cl)CC1 (stereo not drawn) | -1% | x | -12% | x | x
Clc1ccc(OCCn2cnc3ccccc32)cc1 | 3%[2.3 µM] | 0% | -33% | 7% | 6%
C=CCn1c(C)cc(C(=O)CSc2nnc(C3CC3)n2C2CC2)c1C | 3µM* | x | x | 15% | 17%
O=C(NCc1ccc2c(c1)OCO2)c1cnc2n(c1=O)CCS2 | -1% | 0% | 7% | -6% | 3%
Cc1ccc(C(=O)OCC(=O)c2ccc(CC(=O)N3CCOCC3)s2)c(C)c1 | 17µM* | x | x | -1% | 1%
COc1ccc(-c2nn(-c3ccccc3)cc2C(=O)NCC2CCCO2)cc1 (stereo not drawn) | u | x | x | 3% | 0%
COc1ccc(-n2nc3cc(N)c(Br)cc3n2)cc1 | 4.8µM* | x | x | u | u
O=C(Nc1cccc(C(=O)O)c1)/C(=C\c1ccccc1)NC(=O)c1cccc2ccccc12 | 21µM* | -1% | x | 0% | -4%
Cc1nn(C)c2c1c(-c1ccccc1)cc(=O)n2C(C)C(=O)NCc1ccc(F)cc1 (stereo not drawn) | -10% | x | x | x | x
COc1cccc(-c2ccc(SCc3ccccn3)nn2)c1 | 11µM* | -16% | 11µM* | 2.8µM* | 3.5µM*
Cc1nn(C)c(=O)n1-c1ccc(OCc2ccccc2)cc1 | u | -11% | 11µM* | u | u
Cc1ccc(C)n1-c1ccc(C(=O)Nc2ccccc2)cc1 | 9.5µM* | -8% | 13µM* | u | 28%
O=C(Nc1nnc(-c2ccc3c(c2)CCCC3)o1)c1c(F)cccc1F | 15µM* | 7% | -5% | 27% | 14%
Nc1nnc(N2CCCCC2)s1 | 12% | -7% | -19% | 3% | -3%
Cc1ccc(NCCC(=O)c2cccs2)cc1C | 3.4µM* | -2% | u | u | 9%
CCn1c(C)csc1=NC(=O)c1ccccc1 | 19µM* | 0% | -10% | u | 17%
Cc1noc(/C=C/Nc2ccc(F)cc2F)c1[N+](=O)[O-] | 2.1µM* | u | 4µM* | 1.4µM* | u
O=C(Nc1cccc(C(F)(F)F)c1)c1cc[n+]([O-])cc1 | 3% | x | x | 0% | 0%
O=C(Nc1cccc(NC(=O)c2cccs2)c1)c1ccc(Br)o1 | 24µM* | x | x | 4% | -1%
CN(C)c1ccc(-c2cc(O)c3ncccc3c2)cc1 | 15µM* | x | x | -2% | -7%
O=C(/C=C/c1ccc(F)cc1)c1ccc(N2CCOCC2)cc1 | 1.2µM* | x | x | 26% | 6%
SMILES | FLuc modulator | KinaseGlo FLuc | SMN2 splice up | Rab9 prom act | NPC1 promoter act
CCOC(=O)N1CCN(C(=O)CCSc2ccccc2)CC1 | 17µM* | -5% | u | 2.8µM* | u
CCOC(=O)N1CCc2c(sc3c2c(=O)n(CCc2ccccc2)c(=O)n3Cc2c(F)cccc2Cl)C1 | 0% | x | 3% | x | x
O=C(CN1C(=O)NC2(CCCCCC2)C1=O)Nc1cccc(F)c1 | -1% | x | x | 0% | 6%
Cc1ccccc1CNC(=O)c1sc2ncnc(N(C)C3CCCCC3)c2c1C | 4% | x | x | x | x
O=C(C1CCC(Cn2c(=O)c3sccc3n(Cc3ccccc3)c2=O)CC1)N1CCOCC1 (stereo not drawn) | -5% | x | x | x | x
COc1ccc(-c2cc(C(=O)N3CC(C)CC(C)C3)c3ccccc3n2)cc1 (stereo not drawn) | u | x | x | -5% | 2%
Fc1ccc(-c2noc(-c3ccc4c(c3)CCO4)n2)cc1 | 0.54µM* | x | x | 0.4µM* | u
CSc1ccc(CCNC(=O)C2CCN(c3ncnc4c3nc3n4CCCCC3)CC2)cc1 | -15% | x | x | x | x
CCOc1ccc(-c2cc(C(=O)N3CCN(c4cccc(C)c4)C(C)C3)c3ccccc3n2)cc1 (stereo not drawn) | 2.4µM* | x | x | x | x
Cc1ccc(NC(=O)COc2ccccc2[N+](=O)[O-])nc1 | 2.1µM* | u | 2.8µM* | 0.79µM* | 3.2µM*
O=C(Nc1ccccc1)Nc1ccc(Cl)c([N+](=O)[O-])c1 | 19µM* | 0% | -4% | 12% | 13%
COc1ccc(-c2cnnn2-c2ccc(NC(=O)c3c(F)cccc3F)cc2)cc1 | -13% | x | x | x | x
Cc1ccc(N2CC(NC(=O)CCc3ccccc3)CC2=O)cc1 (stereo not drawn) | -5% | x | x | x | x
CCOc1cc(C2Nc3cccc4cccc(c34)N2)ccc1O | 13µM* | -3% | 1% | 18% | 19%
CCc1nn(CC(=O)NCc2cccc(OC)c2OC)c(=O)c2cc3occc3n12 | -6% | x | -2% | x | x
Cc1cc(N/N=C\c2ccccc2)nc(-c2ccccc2O)n1 | 6µM* | -3% | u | 22% | 22%
CC(C)CN1C(=O)c2ccc(NC(=O)c3cccs3)cc2C1=O | 9.5µM* | -5% | 21% | u | 29%
COc1cccc(-c2nn(-c3ccccc3)cc2/C=C(/NC(=O)c2ccccc2)C(=O)O)c1 | 27µM* | x | x | -1% | -1%
CCC(C)c1ccc(NC(=O)c2ccco2)cc1 (stereo not drawn) | 0.43µM* | x | x | 0.32µM* | 0.14µM*
COc1cc2nc(-c3ccccc3C)oc(=O)c2cc1OC | u | x | x | -2% | -1%
CC(C)(C)c1ccc(OCCC(=O)NNC(=O)c2ccccc2)cc1 | 13% | x | x | -1% | 1%
COc1ccc(-c2[nH]ncc2C(=O)NCc2ccccc2C)cc1 | -11% | x | -5% | x | x
Cc1ccccc1Cn1ccc(NC(=O)c2cc3ncc(Br)cn3n2)n1 | 11µM* | -1% | 2% | -2% | -2%
Cc1ccc(C(=O)Cn2nnc(-c3cccs3)n2)cc1 | 5.4µM* | x | x | 3.2µM* | u
Cn1c(/C(C#N)=C/c2ccc(O)cc2)nc2ccccc21 | 12µM* | x | x | u | u
SMILES | FLuc modulator | KinaseGlo FLuc | SMN2 splice up | Rab9 prom act | NPC1 promoter act
COc1ccc(-c2cccc(NS(=O)(=O)c3cc([N+](=O)[O-])ccc3Cl)c2)nn1 | -15% | x | x | 2% | 0%
Cc1ccc2nc(CN3CCN(S(=O)(=O)c4ccccc4)CC3)oc2c1 | -1% | x | x | x | x
CCc1ccc(NC(=O)Cn2c(=O)n(Cc3ccco3)c(=O)c3cccnc32)cc1 | -7% | x | 7% | x | x
CC(C)C[C@@H](CC(=O)N[C@@H](CCC(=O)O)CC(=O)O)NC(=O)[C@@H]1CNCC[C@H]1NC(=O)C[C@@H](NC(=O)C[C@H](CO)NC(=O)[C@@H]1CNCC[C@H]1N)C(C)C | x | -2% | 17% | x | x
O=c1c2sc3ccccc3c2n(Cc2cccc(C(F)(F)F)c2)c(=O)n1-c1ccccc1 | 1% | x | -1% | x | x
Cc1cc(Nc2ccc(Cl)cc2)nc(-c2ccccc2O)n1 | u | x | x | 3% | -2%

Screens: PubChem BioAssay, National Center for Advancing Translational Sciences (NCATS)
